Consider 40 compounds from PubChem BioAssay (Tox21).

Inconclusive results are not listed. A number with no mark means an inactive call. The call rests on the fitted dose curve; in most records, active means well fitted curve in the direction sought with a large enough effect in the signal ratio in the repeat runs (not every such curve was filed as active); inconclusive means weak or mixed curves, or effect the other way; inactive means no such curve, though single readings can be large or run the other way; the % refers to the signal ratio.
On the % scale 0 is the no-effect control and ±100 the full control effect.

The target of the test is Estrogen receptor (Homo sapiens) (UniProt P03372). As to the kind of experiment: qHTS assay to identify small molecule antagonists of the estrogen receptor alpha (ER-alpha) signaling pathway (AID 743069). The settings on record: HEK293 ER-alpha-UAS-bla, beta-lactamase ratio, antagonist mode; series mostly up to 69.4 µM; activity, negative = inhibition: at the top concentration. An excerpt: National Center for Advancing Translational Sciences [NCATS]
Estrogen receptor (Homo sapiens), sequence (P03372 whole entry, looked up): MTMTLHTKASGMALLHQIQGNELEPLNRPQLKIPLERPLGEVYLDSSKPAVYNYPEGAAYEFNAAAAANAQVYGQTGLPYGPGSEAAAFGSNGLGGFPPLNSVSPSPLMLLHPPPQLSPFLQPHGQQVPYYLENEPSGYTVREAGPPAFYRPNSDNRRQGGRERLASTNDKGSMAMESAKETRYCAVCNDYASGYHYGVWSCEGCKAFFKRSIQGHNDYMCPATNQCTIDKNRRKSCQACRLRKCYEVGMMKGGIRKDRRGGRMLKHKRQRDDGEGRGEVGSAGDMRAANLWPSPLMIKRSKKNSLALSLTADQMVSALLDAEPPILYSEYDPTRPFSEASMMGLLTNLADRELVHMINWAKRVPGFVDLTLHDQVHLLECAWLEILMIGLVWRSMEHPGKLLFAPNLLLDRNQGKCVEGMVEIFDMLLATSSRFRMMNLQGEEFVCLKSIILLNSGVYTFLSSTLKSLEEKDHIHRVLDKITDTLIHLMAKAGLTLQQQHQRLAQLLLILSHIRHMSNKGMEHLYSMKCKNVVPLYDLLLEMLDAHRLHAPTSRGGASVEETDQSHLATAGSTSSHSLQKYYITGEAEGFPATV
NIH Chemical Genomics Center [NCGC]
U.S. Environmental Protection Agency [EPA]
National Institutes of Environmental Health Sciences [NIEHS]
National Toxicology Program [NTP]
U.S. Food and Drug Administration [FDA]
Estrogen receptor (ER), a nuclear hormone receptor, plays an important role in development, metabolic homeostasis and reproduction. Two subtypes of ER, ER-alpha and ER-beta have similar expression patterns with some uniqueness in both types. Endocrine disrupting chemicals (EDCs) and their interactions with steroid hormone receptors like ER causes disruption of normal endocrine function. To identify the compounds that inhibit ER signaling, an ER-alpha-UAS-bla GripTiteTM cell line (Invitrogen, Carlsbad, CA, USA) containing a beta-lactamase reporter gene under the control of an Upstream Activator Sequence (UAS) stably integrated into HEK293 cells was used to screen the Tox21 10K compound library.
Tox21 Assay Protocol Summary:
ER-alpha-bla cells were cultured in assay medium containing 2% charcoal stripped FBS overnight in the culture flasks before the assay was performed. The cells were dispensed at 5,000 cells/5 uL of assay medium per well into black wall/clear-bottom 1536-well plates using a Multidrop Combi (ThermoFisher Scientific, Waltham, MA) dispenser. After the assay plates were incubated at a 37C and 5% CO2 for 4 hr, 23 nL of compounds dissolved in DMSO, positive controls or DMSO only was transferred to the assay plate by a Pintool station (Kalypsys, San Diego, CA), followed by addition of 1 uL of 17beta-estradiol in assay medium using a Flying Reagent Dispenser (Aurora Discovery, San Diego, CA). The plates were incubated at 37C and 5% CO2 for 18 hr. Then 1 uL of LiveBLAzerTM B/G FRET substrate was added using a Flying Reagent Dispenser, the plates were incubated at room temperature for 2 hours, and fluorescence intensity was measured by an Envision plate reader (PerkinElmer, Shelton, CT).
For orientation: Quantitative high-throughput screening tests each substance at several concentrations.
Regarding `CC(C)(C)C(=O)NCCCC(=O)O`, the “activity, negative = inhibition” value is 7%.

Regarding `CCO[Si](CC(C)C)(OCC)OCC`, the “activity, negative = inhibition” value was 30.8%.

Consider `CCCCCCCCCCCCCCCCN(C)C`, for which the activity, negative = inhibition is -6.54% [at 6.71 µM].

For the compound `C=CC(=O)OCC[N+](C)(C)C`, the “activity, negative = inhibition” value is -6.95% [at 79.1 µM].

As for `O=Cc1ccc(C(=O)O)cc1`, the “activity, negative = inhibition” value is -6.47% [at 79.1 µM].

`Cc1cc(C)c(C)c(C)c1`: the “activity, negative = inhibition” value was 18.6%.

For `C=CCOC(=O)CCCCCCCC`, the “activity, negative = inhibition” value was 5.78% [at 79.1 µM].

Regarding `Clc1cc(Cl)c(Cl)c(Cl)c1Cl`, the “activity, negative = inhibition” value was -3.21%.

`CC(CN1CC(=O)NC(=O)C1)N1CC(=O)NC(=O)C1` (stereo not given): the “activity, negative = inhibition” value was -15%.

As for `CC(=O)Nc1ccc(S(=O)(=O)Nc2cc(C)on2)cc1`, the “activity, negative = inhibition” value is -16.5%.

Consider `CC(C)(O)c1ccc(C(C)(C)O)cc1`, for which the “activity, negative = inhibition” value was 8.52%.

As for `Cc1ccc(Br)cc1`, the “activity, negative = inhibition” value is -7%.

In the case of `CCCCCCCCCCCCCCCC(=O)OC`, the “activity, negative = inhibition” value was -2.63% [at 32.6 µM].

For the compound `CCCCN=C(N)N=C(N)N`, the “activity, negative = inhibition” value was 5.6%.

As to `C[C@@H]1CC[C@@]2(OC1)O[C@H]1C[C@H]3[C@@H]4CC[C@H]5C[C@@H](O)CC[C@]5(C)[C@H]4CC(=O)[C@]3(C)[C@H]1[C@@H]2C`, the “activity, negative = inhibition” value was 15.9% [at 32.6 µM].

`C/C(=N\O)c1ccc(OCC(=O)N2CCCCC2)cc1`: the “activity, negative = inhibition” value is -11.2%.

As to `O=C(CCBr)N1CCN(C(=O)CCBr)CC1`, the “activity, negative = inhibition” value is 8.02%.

As for `C/C=C/C(=O)CCCC`, the “activity, negative = inhibition” value is -14%.

As for `CN(C)c1cc(NC(=O)CNC(C)(C)C)c(O)c2c1C[C@H]1C[C@H]3[C@H](N(C)C)C(=O)C(C(N)=O)=C(O)[C@@]3(O)C(=O)C1=C2O`, the “activity, negative = inhibition” value is -5.26%.

Regarding `CCCCCCC(O)CO` (stereo not given), the “activity, negative = inhibition” value is 21.1%.

`Cc1ccc(S(=O)(=O)NC(=O)NN2CC3CCCC3C2)cc1` (stereo not given): the “activity, negative = inhibition” value is -6.5% [at 32.6 µM].

In the case of `CC(CC(=O)Cl)CC(C)(C)C` (stereo not given), the “activity, negative = inhibition” value was -8.23% [at 79.1 µM].

As to `CN(C)CCC[C@@]1(c2ccc(F)cc2)OCc2cc(C#N)ccc21`, the “activity, negative = inhibition” value was 10.9%.

As to `O=C(O)/C=C(\CC(=O)O)C(=O)O`, the “activity, negative = inhibition” value is -24.8%.

As for `COCc1nnc(-c2ccc[n+]([O-])c2)n1-c1c(Cl)c(Cl)cc2[nH]c(=O)c(=O)[nH]c12`, the “activity, negative = inhibition” value was 6.53%.

On to `CN(C)c1ccncc1`, for which the “activity, negative = inhibition” value was -15.5%.

Consider `CCN(CC)CC`, for which the “activity, negative = inhibition” value is 1.3% [at 79.1 µM].

Consider `CC(C)(C)OC(=O)c1ccccc1C(=O)O`, for which the “activity, negative = inhibition” value is 17.7%.

`CC(=O)OC1CCC(C(C)(C)C)CC1` (stereo not given): the “activity, negative = inhibition” value is 7.53%.

In the case of `CN(C)CCc1c[nH]c2ccc(CS(=O)(=O)N3CCCC3)cc12`, the “activity, negative = inhibition” value was -0.857%.

In the case of `CCCc1ccc(O)c(OC)c1`, the “activity, negative = inhibition” value is 17.6%.

`Cc1ccc2cccnc2c1`: the “activity, negative = inhibition” value is -8.57%.

For the compound `Cc1ccc(NC(N)=O)cc1`, the “activity, negative = inhibition” value is -8.6% [at 79.1 µM].

For the compound `CC(C)c1cc(C(C)C)cc(C(C)C)c1`, the “activity, negative = inhibition” value is 16.1%.

Regarding `CN1CCN(C(=O)C2CCCCC2)CC1`, the “activity, negative = inhibition” value was 2.48%.

In the case of `COc1cc(OC)cc(OC)c1`, the “activity, negative = inhibition” value was 4.94%.

Consider `c1coc(Cn2cccc2)c1`, for which the “activity, negative = inhibition” value is -7.93%.

As for `COC(=O)N/N=C/c1c[n+]([O-])c2ccccc2[n+]1[O-]`, the “activity, negative = inhibition” value is -4.57%.

Take `CCCCOCCCC`: the “activity, negative = inhibition” value was -0.695%.

`CCc1ccc(CC)cc1`: the “activity, negative = inhibition” value is -26.4% [at 79.1 µM].
